# Assay results as given in PubChem BioAssay (NCI).
# This is part of a sample that, as a whole, favours compounds with a hit. Of some 79,000 tested, about 15% had one in any assay. Values without a mark were called inactive. The source made the active and inactive calls. Cut-off read from the data, not from the text of the source: active = growth inhibition above about 70%; inactive = the rest.
# Key:
# [1] = NCI Yeast Anticancer Drug Screen. Data for the rad50 strain (AID 155);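 note: 0% = growth of vehicle-only cultures of the same strain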; conditions: S. cerevisiae rad50 strain growth inhibition; at 50.0 µM; stronger effect = higher value
# Method in brief: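 Inhibition values express reduced yeast growth in compound-treated cultures relative to vehicle-treated controls.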
# [2] = NCI Yeast Anticancer Drug Screen. Data for the mec2-1 strain (AID 157); conditions: S. cerevisiae mec2-1 strain, at 50.0 µM, stronger effect = higher value
# Method in brief: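 Test agents were screened against the mec2-1 yeast strain, with defined DNA repair or cell cycle alteration. Growth was scored as inhibition against vehicle-only controls.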
# [3] = NCI Yeast Anticancer Drug Screen. Data for the sgs1 mgt1 strain (AID 161);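 note: 0% = growth of cultures given vehicle only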; conditions: S. cerevisiae sgs1 mgt1 strain, at 50.0 µM, stronger effect = higher value
# Method in brief: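 Read-out: growth inhibition vs vehicle controls. Cells: mutant yeast strain deficient in DNA damage repair.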
# [4] = NCI Yeast Anticancer Drug Screen. Data for the cln2 rad14 strain (AID 165);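 note: 0% = growth equal to vehicle treated cultures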; conditions: S. cerevisiae cln2 rad14 strain, at 50.0 µM, stronger effect = higher value
# Method in brief: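 Growth of compound-exposed yeast (cln2 rad14 genotype) measured and expressed as inhibition relative to vehicle.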
# [5] = NCI Yeast Anticancer Drug Screen. Data for the bub3 strain (AID 167); conditions: S. cerevisiae bub3 mutant strain, at 50.0 µM, stronger effect = higher value
# Method in brief: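 Steps: expose the mutant yeast strain to compound; grow alongside vehicle-treated cultures; measure growth; express inhibition against the vehicle cultures.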
# [6] = NCI Yeast Anticancer Drug Screen. Data for the mlh1 rad18 strain (AID 175); conditions: S. cerevisiae mlh1 rad18 strain growth inhibition; at 50.0 µM; stronger effect = higher value
# Method in brief: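 In this whole-cell yeast screen, a strain with altered DNA damage repair is challenged with compound, and its growth is measured against matched vehicle-treated controls.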
Structure (SMILES),growth inhibition [1],growth inhibition [2],growth inhibition [3],growth inhibition [4],growth inhibition [5],growth inhibition [6]
O=C1C=CC(c2ccccc2)(c2ccccc2)O1,-32.7%,-10.8%,-15.3%,-22.4%,-8.35%,-7.1%
COc1ccc(-c2c(C#N)c(S)n(NS(=O)(=O)c3ccccc3)c(=O)c2C#N)cc1,16.8%,56.7%,43.7%,-1.5%,34%,58%
OC(CC1CCCCN1)c1ccc2c(c1)oc1ccccc12 (configuration not stated),71.7% (active),56.9%,62.2%,56.2%,73.8% (active),75.6% (active)
COc1ccc(-c2cn3c(nc4ccccc43)c(C)n2)cc1,-4.8%,-3.15%,16.6%,-17.9%,21%,-11.3%
O=S(O)CCCCCSSCCCCSSCCCCCS(=O)O,7.6%,-0.15%,11.5%,10.3%,12.8%,27.4%
Cc1nn(C(N)=S)c(C)c1N=Nc1ccc(O)cc1,-5.2%,-4.2%,-4.9%,-29.8%,-11.2%,15.9%
Cc1ccc(O)c(C(=O)CCCC(=O)c2cc(C)ccc2O)c1,-4.6%,7.9%,7.7%,12.5%,-8.3%,4.35%
O=S1(=O)CCCCc2ccccc21,7.35%,-0.75%,3.75%,-9.35%,1.85%,-23.2%
CC1CCC(C(C)C)C2(C1)OC(CCl)CS2 (configuration not stated),-0.35%,14.7%,7.8%,-18.1%,26.9%,1.95%
Cn1c(=O)c(C#N)c2n(C)c3ccccc3n2c1=O,64.8%,17.4%,13.8%,2.25%,-36.1%,-0.15%
O=c1[nH]cnc2c(C3OC(CO)C(O)C3O)[nH]nc12 (configuration not stated),-5.2%,-34.7%,-15.8%,3.3%,-16.8%,-0.45%
CCOC(=O)C(C)(C)Oc1ccc2c(=O)cc(-c3ccc(Cl)cc3)oc2c1,-19.6%,-20.1%,-30.3%,-14.5%,-38.9%,-29.4%
O=C(NCc1ccco1)Nc1ccccc1Cl,-24.9%,-0.2%,-6.2%,45.8%,4.25%,-11%
CC(C)CSC(C)C,-3.6%,-43.4%,-27.6%,-5.25%,-6.9%,-11.1%
O=C(OCC1OC(Br)CC(OC(=O)c2ccc([N+](=O)[O-])cc2)C1OC(=O)c1ccc([N+](=O)[O-])cc1)c1ccc([N+](=O)[O-])cc1 (configuration not stated),6.9%,9.95%,18.1%,-22.4%,-8.95%,35.5%
O=Cc1ccnc2c(Cl)cccc12,16.4%,22.8%,-1.1%,15.1%,6.3%,18%
Cc1ccc(S(=O)(=O)CC(=O)c2ccc(Br)cc2)cc1,-2.7%,-21.2%,-16.4%,4.9%,6.55%,8.75%
CCOc1ccccc1NC(=O)Nc1cccc2ccccc12,-3.5%,3.75%,3.65%,-22.3%,-6.8%,-15.4%
CCn1c2ccccc2n2c(=O)c3c(c(C#N)c12)CCCC3,4.6%,13.2%,-30.1%,-8.6%,-33.9%,-18.5%
O=[N+]([O-])c1ccc(Nc2nc3ccccc3s2)cc1,6.75%,11.8%,-24.7%,-21.5%,5.75%,15.2%
CCCCC1NNC(CCCC)NN1 (configuration not stated),2.8%,-15.2%,-18.8%,-25.8%,-6.3%,-1.4%

Structure (SMILES),growth inhibition [1],growth inhibition [2],growth inhibition [3],growth inhibition [4],growth inhibition [5],growth inhibition [6]
CNC(=O)Nc1nnnc2ccccc12,10.1%,1.45%,-4.05%,-10.6%,-0.15%,13.9%
COC(=O)Cc1cc(=O)c2cc(C)ccc2[nH]1,0.9%,3.6%,-2.7%,-29.6%,-13.9%,-1.15%
O=C([O-])c1ccc(C(=O)[O-])cc1.O=C([O-])c1ccc(C(=O)[O-])cc1.[Mo+2].[Mo+2],-38.6%,18.1%,2.85%,9.1%,-11.8%,16.6%
COC(=O)CN(c1c(C)cc(C)c(N)c1C)S(=O)(=O)c1ccccc1,0.2%,15.9%,4.65%,5.4%,-11.3%,-25.3%
CC1SC2=NC3=C(c4ccccc4C3=O)C(c3ccc(F)cc3)N2C1=O (configuration not stated),34.4%,24.2%,35.8%,32%,47.1%,22.8%
NC(=O)C(=CNC(=S)Nc1ccc(Cl)c(Cl)c1)C(N)=O,8.6%,-3.75%,18.4%,27.3%,2.05%,3.9%
O=COC1CC2CC1c1ccccc12 (configuration not stated),4.8%,-9.7%,-1.7%,-7.8%,-3.85%,6.8%
Cc1cccc(C(N)=S)n1,14.9%,7.5%,11.1%,23.9%,18.8%,22.5%
CC(=O)Nc1ccc[n+](CC(=O)c2ccc(F)cc2)c1,-8.95%,0.85%,4.35%,-42.6%,-5.45%,8.65%
Cc1cccc(Cl)c1NC(=O)c1ccc(C(=O)Nc2c(C)cccc2Cl)cc1,-3%,-17.1%,5.25%,4.05%,2.6%,-12.1%
O=C1C[C@H]2CCCC[C@@H]2O1,2%,3.55%,26.5%,39.1%,-13.5%,-6%
Cc1ccc(/C=C/C(=O)/C=C/c2ccc(C)cc2)cc1,9.05%,9.25%,15.6%,-2.6%,23.6%,18.7%
CCc1cccc(C)c1NC(=S)NC(=O)c1ccccc1C(=O)NC(=S)Nc1c(C)cccc1CC,12.3%,7.7%,0.95%,20.9%,11.8%,20.4%
CCCCCCCCCCCCCCCC(=O)N(CCCCCCCCCCC(=O)O)CC(O)C(O)C(OC1OC(CO)C(O)C(O)C1O)C(O)CO (configuration not stated),-8.15%,-23.6%,10.2%,-22.3%,50.6%,-15.8%
C1CCC2C3CCC(O3)C2C1 (configuration not stated),-4.2%,1.05%,5.4%,-33.7%,-39.1%,2.35%
CCC1=CCN(c2cc(C)ccn2)OC1c1ccc(OC)cc1 (configuration not stated),47.9%,6.15%,48.4%,14.3%,61%,6.35%
COc1ccc(C(O)C2CC(=O)NN=C2C)cc1OC (configuration not stated),8.05%,-0.85%,-3.3%,6.7%,8.7%,-1.7%
O=C(Nc1ccc(Cl)c(Cl)c1)OCCN1CCOCC1,82.3% (active),97.2% (active),94% (active),67.2%,91.2% (active),92.8% (active)
S=C1CSc2c(ccc3ccccc23)N1,-30.8%,-14.8%,19.2%,4.95%,19.9%,-9.4%
CC(C)CC(NC(=O)c1ccccc1C(=O)O)C(N)=O (configuration not stated),-6.7%,3.5%,6.65%,-0.15%,6.2%,-19%
ClCCOC(CCl)OCCCl,24.1%,6.9%,22.1%,20.4%,6.5%,14.5%
